For five compounds, caspase activation results are on record in PubChem BioAssay AID2241 (Broad Institute, 2010).

The campaign covered roughly 21,000 compounds. About 110 (0.52%) were called active. Only a selection was taken, and actives are over-represented in it overall. Unmarked numbers belong to inactive results.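 The calls were made as follows: active = most replicate scores above 10, or exactly half above 10 with mean activity above 10; inconclusive = mean activity below 10 while half the replicates exceed 10; inactive = most replicate scores below 10.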

This assay is described as follows: inducers of caspase activity in MEF A1-2A-BIM cells, primary screen, A1 inhibitor project, cell-based, CaspaseGlo luminescence (AID 2241).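 Also: effector caspase 3 and 7 activity cleaving a DEVD luciferin substrate.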 The note with it: caspase-Glo luminescence, 3 h, active compounds read high, percent of clofoctol signal, DMSO as zero, concentration not given here.
`CN[C@@H]1C[C@H]2O[C@@](C)([C@@H]1OC)n1c3ccccc3c3c4c(c5c6ccccc6n2c5c31)C(=O)NC4`: the caspase activation was 81% (active).

For the compound `CCN(CC)C(=O)c1ccc(N(Cc2ccccc2Cl)S(C)(=O)=O)cc1`, the caspase activation is -0.556%.

With `C[C@H]1O[C@@H](O[C@H]2CC[C@]3(CO)C4CC[C@]5(C)[C@@H](C6=CC(=O)OC6)CC[C@]5(O)[C@@H]4CC[C@H]3C2)[C@H](O)[C@H](O)[C@@H]1O[C@@H]1O[C@H](CO)[C@@H](O)[C@H](O)[C@H]1O` (stereo not given in full), the caspase activation is -0.142%.

For `Cc1ccc(CSc2nnc(OC(=O)N(C)C)n2-c2cccc(Cl)c2)cc1`, the caspase activation was -0.0343%.

In the case of `CC1N=C(c2ccccc2)c2ccccc2N(CCCOc2ccc(F)cc2)C1=O` (stereo not given), the caspase activation was -0.726%.
